Cruzain inh Det: inhibitors of Trypanosoma cruzi cruzain with detergent; Potency, µM, usual class: inhibitors; purified cruzain, Z-FR-AMC fluorescence, 0.01% Triton; hit rate 0.43% among 200,000; AID 1478; note: nearly all actives have a fitted effect of over 40% in size
Target sequence (P25779 123-467 limits assumed): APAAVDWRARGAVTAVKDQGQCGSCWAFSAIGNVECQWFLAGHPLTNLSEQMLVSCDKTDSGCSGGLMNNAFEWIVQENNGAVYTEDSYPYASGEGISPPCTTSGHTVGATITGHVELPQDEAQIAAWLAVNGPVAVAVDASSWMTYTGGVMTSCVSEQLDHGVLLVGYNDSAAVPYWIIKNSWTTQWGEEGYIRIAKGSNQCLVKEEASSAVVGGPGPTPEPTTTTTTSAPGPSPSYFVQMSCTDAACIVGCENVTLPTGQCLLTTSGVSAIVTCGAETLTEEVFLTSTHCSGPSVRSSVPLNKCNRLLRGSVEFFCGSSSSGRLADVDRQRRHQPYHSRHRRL
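Enzyme 1.5 nM, Z-FR-AMC 2 uM, NaOAc 100 mM pH 5.5, DTT 5 mM, Triton X-100 0.01%; 15 min RT compound preincubation; kinetic ex360/em450, 60 s delta.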
NS1 inh: inhibitors of influenza NS1 protein function | Potency, µM (top dose mostly 46.1 µM) | hit rate 0.4% among 270,000 | AID 2326; calls by dose curve; note: actives are rising curves; nearly all actives have a fitted effect of over 50% in size
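In this qHTS, NS1 from influenza A is expressed in budding yeast, where it slows growth. Cells are switched from glucose to 2% galactose medium (pH 6.0, -URA), treated with compound, and growth recovery is read at OD600.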
Cruzain inh noDet: blocks cruzain activity in detergent-free assay; hit rate 2.3% among 200,000; AID 1476; P25779; Potency, µM, most hits filed as inhibitors; purified cruzain, Z-FR-AMC fluorescence, no detergent; note: nearly all actives have a fitted effect of over 40% in size
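Detergent-free condition (0.00005% Triton X-100) in acetate buffer pH 5.5 with DTT. 1.5 nM enzyme and compound were pre-mixed 15 min, then 2 uM Z-FR-AMC substrate added; reaction progress from fluorescence change between first and third reads (60 s).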
Numbers stand for hits; 0 = inactive; ? = inconclusive; - = no result given; ! = not active in a repeat. The full list was thinned out, with hits kept by preference. Unless noted, calls come from the whole dose curve; as a rule, active = well fitted curve in the direction sought with a large enough effect; inconclusive = small, poorly fitted or top-dose-only effect, or another doubt; inactive = no such curve, though single readings can be large; an effect the other way counts as inactive or inconclusive.

SMILES	Cruzain inh Det	NS1 inh	Cruzain inh noDet
CCOC(=O)c1c(NC(=O)C(=O)N/N=C/c2ccccc2OC)sc2c1CCCCC2	0	0	10µM
O=C(Nc1c(Cl)cccc1Cl)c1cc(-c2ccco2)on1	-	0	-
Cc1cccc(NC(=O)Cn2nnc(C(=O)Nc3ccc(F)c(Cl)c3)c2N)c1	0	0	25µM
O=C(NCc1ccccc1Cl)c1cc2ccccc2o1	0	-	0
CCc1nnc(NC(=O)c2ccc(COc3ccc(C)cc3)o2)s1	0	0	25.1µM
COc1ccc(C(=O)CCN2CCN(c3ccccc3F)CC2)cc1	-	0	-
Cn1c(CS/C(N)=N/N=C/c2ccccc2)c(Br)c(=O)n1-c1ccccc1	?	0	32µM
Cc1ccc(NC(=O)Nc2nnc(N(C)Cc3ccccc3)s2)cc1	0	-	0
O=C(Cc1ccccc1)Nc1ccc(N2CCCC2)cc1	?	0	13µM
Cc1ccc(N(CC(=O)Nc2ccc(Br)cc2)S(=O)(=O)c2cccs2)cc1	0	-	0
Cc1ccc(CC(=O)N/N=C/c2ccc(OC(=O)c3ccc([N+](=O)[O-])cc3)cc2)cc1	0	0	?
CCCCC/C=C\C/C=C\C/C=C\CCCCC(=O)NCCCC(=O)O	0	-	0
CC1=CC(=O)OC1Cc1ccc2ccccc2n1 (stereo not given)	0	-	0
COc1cccc(C(=O)NCC(=O)N/N=C/c2cccc(OC(=O)c3ccc([N+](=O)[O-])cc3)c2)c1	0	0	?
CC(C)Cc1ccc(C(C)C(=O)Nc2ccccc2O)cc1 (stereo not given)	-	0	-
COC(=O)C(C)Sc1nc2c([nH]c3ccccc32)c(=O)n1-c1ccc(OC)cc1 (stereo not given)	0	-	0
COc1ccc(NC(=O)Cn2nnc(C(=O)Nc3ccc(C)c(F)c3)c2N)cc1Cl	0	-	0
O=C(CSc1nc2c([nH]c3ccccc32)c(=O)n1-c1ccccc1)Nc1ccc(Cl)c(Cl)c1	0	-	12.6µM
Cc1cc(C)cc(-n2c(SCC(=O)Nc3ccc4c(c3)OCCO4)nc3c([nH]c4ccccc43)c2=O)c1	0	-	?
CC(=O)N1CCN(c2ccc(NC(=O)C(c3ccccc3)c3ccccc3)cc2)CC1	-	0	-
CCc1nnc(NC(=O)c2ccc(-c3cccc(C(F)(F)F)c3)o2)s1	0	0	12.6µM
O=C(c1ccc(Cl)c(Cl)c1)c1cnc(Nc2ccccc2)s1	0	0	20µM
O=S(=O)(c1ccc(F)cc1)N1CCn2c(nc3ccccc32)C1	18µM	0	5µM
Cc1ccc(-c2nn(-c3cc(Cl)ccc3[N+](=O)[O-])c(=O)c3ccccc23)cc1C	0	0	13µM
CCCOCC(C)OCC(C)O (stereo not given)	0	-	0
SMILES	Cruzain inh Det	NS1 inh	Cruzain inh noDet
O=C(COc1cccc(F)c1)N[C@@H](Cc1ccccc1)c1nc2ccccc2[nH]1	13µM	0	0
COc1cc(OC)c(NC(=O)c2nn(C)c3c2COc2ccccc2-3)cc1Cl	0	-	0
CCOC(=O)CSc1nc2ccc(NC(=O)COc3ccc(F)cc3)cc2s1	0	-	0
CC(Sc1nc2c([nH]c3ccccc32)c(=O)n1-c1ccccc1)c1ccccc1 (stereo not given)	0	-	7.94µM
COc1ccc(C2=C(N3CCN(c4cccc(C)c4C)CC3)c3ccccc3C2=O)cc1	0	-	0
CCc1ccc(-n2c(=O)c3c(C)c(C)sc3n(CC(=O)NCc3ccc(C)cc3)c2=O)cc1	0	-	0
CCN(CC)CCn1c2c(c(SCC(=O)Nc3cccc(C(F)(F)F)c3)nc1=O)CCC2	0	-	0
N#C/C(=C\c1ccc(N2CCCCC2)c([N+](=O)[O-])c1)c1nn(-c2ccccc2)c(N)c1C#N	0	0	20µM
O=C(/C(=C(\O)c1ccccc1)c1nc2ccccc2[nH]1)c1ccccc1	-	0	-
CCCNC(=O)Cn1nc(-c2ccc(OC)cc2)c2cnc3ccc(F)cc3c21	0	-	0
Cc1c(NC(=S)N/N=C/c2ccc(Br)cc2)c(=O)n(-c2ccccc2)n1C	-	0	-
Cc1oc(-c2ccccc2Cl)nc1CS(=O)(=O)CC(=O)NCc1ccc(F)cc1	0	-	?
Cc1sc(-n2cccc2)c(C(C)NC(=O)Nc2ccccc2Cl)c1C (stereo not given)	0	-	?
O=C(NC(=S)Nc1ccc(N2CCOCC2)cc1)c1ccc2c(c1)OCCO2	0	0	0
CCC(=O)Nc1ccccc1-c1nc2ccccc2n(CC(=O)c2ccc(Cl)cc2)c1=O	0	-	0
CC(C)Cc1ccc(C(C)C(=O)Nc2nccs2)cc1 (stereo not given)	0	0	25µM
COc1cccc(Nc2sc(C(=O)c3ccc(F)cc3)c(N)c2C(=O)NCc2ccc(C)cc2)c1	0	-	?
Cc1ccc(C)c(NC(=S)NC(NC(=O)N(C)C)C(Cl)(Cl)Cl)c1 (stereo not given)	0	0	0
CCOc1cccc(C(=O)Nc2ccc(N3CCN(S(C)(=O)=O)CC3)cc2)c1	0	0	0
O=C(CSc1nnc(SCc2cccc3ccccc23)s1)N/N=C/C=C/c1ccccc1[N+](=O)[O-]	0	0	10µM
Cc1ccc(OCC(=O)NNC(=O)CSc2ncnc3sc(C)c(C)c23)cc1	-	0	-
COc1ccccc1NC(=O)C1=C(C)NC(SCC(=O)c2ccccc2)=C(C#N)C1c1ccco1 (stereo not given)	0	0	16µM
Cc1ccc(-c2nnc(Nc3cccc(C(F)(F)F)c3)c3ccccc23)cc1S(=O)(=O)N1CCOCC1	0	-	0

Screening results from PubChem.
